{"source": "PubChem BioAssay (NCATS)", "note": "Records with an inconclusive call do not appear. A call without a number means that no potency is given here. Activity calls are given as the source filed them. Calls follow the shape of the dose curve; as a rule, active = well fitted curve in the direction sought with a large enough effect; inconclusive = small, poorly fitted or top-dose-only effect, or another doubt; inactive = no such curve, though single readings can be large; an effect the other way counts as inactive or inconclusive.", "data": [{"biological_target": "Aldehyde dehydrogenase, mitochondrial (Homo sapiens) (UniProt P05091)", "assay": "qHTS for Inhibitors of the Aldehyde Dehydrogenase Family (ALDH2) Primary screen (AID 2061308); also: nearly all actives have a fitted effect of over 55% in size", "conditions": "ALDH2 enzyme inhibition qHTS, 1536-well; series mostly up to 56 µM", "values": [{"smiles": "COc1cccc(C2=Nn3c(nnc3-c3cccc(OC)c3OC)SC2)c1", "Potency": "inactive"}, {"smiles": "O=C(CNC(=O)c1ccc([N+](=O)[O-])cc1)OC(C(=O)Nc1cc(C(F)(F)F)ccc1Cl)c1ccccc1", "note": "(stereo not given)", "Potency": "inactive"}, {"smiles": "CC(=O)c1cccc(NC(=O)Nc2nnc(-c3ccncc3)s2)c1", "Potency": "inactive"}, {"smiles": "Cc1ccc(S(=O)(=O)Nc2ccc(F)cc2C(=O)Nc2nc(-c3ccccc3)cs2)cc1", "Potency": "inactive"}, {"smiles": "Cn1cc(C[C@H](C(=O)O)N2C(=O)c3ccc(C(=O)O)cc3C2=O)c2ccccc21", "Potency": "inactive"}, {"smiles": "CN(C)c1ccc(-c2ccc(=O)n(CC(=O)NCCc3ccccc3)n2)cc1", "Potency": "inactive"}, {"smiles": "Cc1cccc(-n2cnc3cc(C(=O)N4CCOCC4)ccc32)c1", "Potency": "inactive"}, {"smiles": "O=C1c2ccccc2C(=O)N1c1cccc2ncccc12", "Potency": "inactive"}, {"smiles": "COc1ccc(OC)c(C2=Nn3c(nnc3-c3ccccc3OC)SC2)c1", "Potency": "inactive"}, {"smiles": "Cc1cc2c(s1)c1cnn(Cc3c(F)cccc3F)c(=O)c1n2C", "Potency": "inactive"}, {"smiles": "NC(=O)C1CCN(c2nc(-c3ccccc3F)cs2)CC1", "Potency": "inactive"}, {"smiles": "Cc1ccc(-n2nc3c(N4CCCC(C(=O)NCc5ccccc5C)C4)nnc(C)c3c2C)cc1", "note": "(stereo not given)", "Potency": "inactive"}, {"smiles": "Cc1cc2c(s1)c1cnn(Cc3ccc(F)cc3)c(=O)c1n2C", "Potency": "inactive"}, {"smiles": "CCCn1c(-c2ccc(F)cc2)nc2c(NCCCN3CCOCC3)nc(C)nc21", "Potency": "inactive"}, {"smiles": "Clc1ccc(CN(CCCNc2ncnc(NCCCc3cnc[nH]3)n2)c2ccc(Br)cn2)cc1Cl", "Potency": "inactive"}, {"smiles": "O=C(CCc1ccccc1)Nc1ccc(S(=O)(=O)Nc2nccs2)cc1", "Potency": "inactive"}, {"smiles": "Cc1ccc(NS(=O)(=O)c2cc3c(cc2Cl)CCC(=O)N3)cc1Cl", "Potency": "inactive"}, {"smiles": "FC(F)(F)c1ccccc1-c1nc(NCc2ccccc2)c2ccccc2n1", "Potency": "inactive"}, {"smiles": "Cc1cc(NC(=O)Nc2cccc(-c3ccncc3)n2)ccc1Br", "Potency": "inactive"}, {"smiles": "O=C(Nc1ccc(Cl)c([N+](=O)[O-])c1)Nc1cccc(-c2ccncc2)n1", "Potency": "inactive"}, {"smiles": "O=C(Nc1ccc2ccccc2c1)Nc1cccc(-c2ccncc2)n1", "Potency": "inactive"}, {"smiles": "COc1ccccc1C(=O)Nc1nc(-c2ccccc2)cs1", "Potency": "inactive"}, {"smiles": "Cc1ccc(-c2ccc(=O)n(CC(=O)NCCc3ncc[nH]3)n2)cc1", "Potency": "inactive"}, {"smiles": "Oc1c(CN2CCCCC2)cc(COCc2ccccc2)c2cccnc12", "Potency": "inactive"}, {"smiles": "Cc1nc(N2CCOCC2)c2nc(-c3ccccc3)n(CCN(C)C)c2n1", "Potency": "inactive"}, {"smiles": "O=C(Nc1ccc(-c2cn[nH]c2)cc1)Nc1nnc(-c2ccncc2)s1", "Potency": "inactive"}, {"smiles": "COc1ccc([S+](=O)([O-])N2CCCN([S+](=O)([O-])c3ccc(OC)c(NC(C)=O)c3)CC2)cc1NC(C)=O", "Potency": "inactive"}, {"smiles": "C=C1C(=O)O[C@@H]2C(OC(=O)/C(C)=C\\C)/C(C)=C\\C(=O)/C=C(\\C)C[C@H](O)[C@@H]12", "note": "(stereo not given in full)", "Potency": "inactive"}, {"smiles": "Cc1ccc2c(c1)/C(=C\\c1cc(Cl)c(O)c(Cl)c1)C(=O)N2", "Potency": "inactive"}, {"smiles": "CC(C)CC(=O)O[C@@H]1OC=C(CO[C@@H]2O[C@H](CO[C@@H]3O[C@H](CO)[C@@H](O)[C@H](O)[C@H]3O)[C@@H](O)[C@H](O)[C@H]2O)[C@H]2C[C@H](O)[C@@H](CO)[C@@H]12", "Potency": "inactive"}, {"smiles": "Clc1ccc2ncc(-c3cccc(NC4CCNCC4)n3)n2c1", "Potency": "inactive"}, {"smiles": "CCOC(=O)c1[nH]c2c(c1C)C(=O)CCC2", "Potency": "inactive"}, {"smiles": "COc1cccc(-c2ccc(=O)n(CC(=O)NCCc3ccccc3)n2)c1", "Potency": "inactive"}, {"smiles": "Cc1cnc(-c2ccccc2C(C)C)nc1NCC1CCN(c2cccnc2)C1", "note": "(stereo not given)", "Potency": "inactive"}, {"smiles": "Cc1cc2c(s1)c1cnn(Cc3ccc(Cl)c(Cl)c3)c(=O)c1n2C", "Potency": "inactive"}, {"smiles": "COC(=O)c1cc2c(C(F)(F)F)cc(-c3ccccc3)cc2n1O", "Potency": "inactive"}, {"smiles": "O=S(=O)(NC1CCN(S(=O)(=O)c2c(F)cccc2F)CC1)c1ccc2c(c1)OCCO2", "Potency": "inactive"}, {"smiles": "Cc1cc(C)nc(NC(=S)N2CCN(c3nncs3)CC2)c1", "Potency": "inactive"}, {"smiles": "O=C(NCc1ccccc1)Nc1ncnc2c1C(c1ccccc1)c1c(ccc3ccccc13)O2", "note": "(stereo not given)", "Potency": "inactive"}, {"smiles": "Cc1cc2c(s1)c1c(n2C)C(=O)N(Cc2ccccc2F)C1", "Potency": "inactive"}]}, {"biological_target": "Retinaldehyde dehydrogenase 3 (Homo sapiens) (UniProt P47895)", "assay": "qHTS for Inhibitors of the Aldehyde Dehydrogenase Family (ALDH1A3) Primary screen (AID 2061315)", "conditions": "ALDH inhibition qHTS; series mostly up to 56 µM", "values": [{"smiles": "COc1cccc(C2=Nn3c(nnc3-c3cccc(OC)c3OC)SC2)c1", "Potency": "inactive"}, {"smiles": "O=C(CNC(=O)c1ccc([N+](=O)[O-])cc1)OC(C(=O)Nc1cc(C(F)(F)F)ccc1Cl)c1ccccc1", "note": "(stereo not given)", "Potency": "inactive"}, {"smiles": "CC(=O)c1cccc(NC(=O)Nc2nnc(-c3ccncc3)s2)c1", "Potency": "inactive"}, {"smiles": "Cc1ccc(S(=O)(=O)Nc2ccc(F)cc2C(=O)Nc2nc(-c3ccccc3)cs2)cc1", "Potency": "inactive"}, {"smiles": "Cn1cc(C[C@H](C(=O)O)N2C(=O)c3ccc(C(=O)O)cc3C2=O)c2ccccc21", "Potency": "inactive"}, {"smiles": "CN(C)c1ccc(-c2ccc(=O)n(CC(=O)NCCc3ccccc3)n2)cc1", "Potency": "inactive"}, {"smiles": "Cc1cccc(-n2cnc3cc(C(=O)N4CCOCC4)ccc32)c1", "Potency": "inactive"}, {"smiles": "O=C1c2ccccc2C(=O)N1c1cccc2ncccc12", "Potency": "inactive"}, {"smiles": "COc1ccc(OC)c(C2=Nn3c(nnc3-c3ccccc3OC)SC2)c1", "Potency": "inactive"}, {"smiles": "Cc1cc2c(s1)c1cnn(Cc3c(F)cccc3F)c(=O)c1n2C", "Potency": "inactive"}, {"smiles": "NC(=O)C1CCN(c2nc(-c3ccccc3F)cs2)CC1", "Potency": "inactive"}, {"smiles": "Cc1ccc(-n2nc3c(N4CCCC(C(=O)NCc5ccccc5C)C4)nnc(C)c3c2C)cc1", "note": "(stereo not given)", "Potency": "inactive"}, {"smiles": "Cc1cc2c(s1)c1cnn(Cc3ccc(F)cc3)c(=O)c1n2C", "Potency": "inactive"}, {"smiles": "CCCn1c(-c2ccc(F)cc2)nc2c(NCCCN3CCOCC3)nc(C)nc21", "Potency": "inactive"}, {"smiles": "Clc1ccc(CN(CCCNc2ncnc(NCCCc3cnc[nH]3)n2)c2ccc(Br)cn2)cc1Cl", "Potency": "inactive"}, {"smiles": "O=C(CCc1ccccc1)Nc1ccc(S(=O)(=O)Nc2nccs2)cc1", "Potency": "inactive"}, {"smiles": "Cc1ccc(NS(=O)(=O)c2cc3c(cc2Cl)CCC(=O)N3)cc1Cl", "Potency": "inactive"}, {"smiles": "FC(F)(F)c1ccccc1-c1nc(NCc2ccccc2)c2ccccc2n1", "Potency": "inactive"}, {"smiles": "Cc1cc(NC(=O)Nc2cccc(-c3ccncc3)n2)ccc1Br", "Potency": "inactive"}, {"smiles": "O=C(Nc1ccc(Cl)c([N+](=O)[O-])c1)Nc1cccc(-c2ccncc2)n1", "Potency": "inactive"}, {"smiles": "O=C(Nc1ccc2ccccc2c1)Nc1cccc(-c2ccncc2)n1", "Potency": "inactive"}, {"smiles": "COc1ccccc1C(=O)Nc1nc(-c2ccccc2)cs1", "Potency": "inactive"}, {"smiles": "Cc1ccc(-c2ccc(=O)n(CC(=O)NCCc3ncc[nH]3)n2)cc1", "Potency": "inactive"}, {"smiles": "Oc1c(CN2CCCCC2)cc(COCc2ccccc2)c2cccnc12", "Potency": "inactive"}, {"smiles": "Cc1nc(N2CCOCC2)c2nc(-c3ccccc3)n(CCN(C)C)c2n1", "Potency": "inactive"}, {"smiles": "O=C(Nc1ccc(-c2cn[nH]c2)cc1)Nc1nnc(-c2ccncc2)s1", "Potency": "inactive"}, {"smiles": "COc1ccc([S+](=O)([O-])N2CCCN([S+](=O)([O-])c3ccc(OC)c(NC(C)=O)c3)CC2)cc1NC(C)=O", "Potency": "inactive"}, {"smiles": "C=C1C(=O)O[C@@H]2C(OC(=O)/C(C)=C\\C)/C(C)=C\\C(=O)/C=C(\\C)C[C@H](O)[C@@H]12", "note": "(stereo not given in full)", "Potency": "inactive"}, {"smiles": "Cc1ccc2c(c1)/C(=C\\c1cc(Cl)c(O)c(Cl)c1)C(=O)N2", "Potency": "inactive"}, {"smiles": "CC(C)CC(=O)O[C@@H]1OC=C(CO[C@@H]2O[C@H](CO[C@@H]3O[C@H](CO)[C@@H](O)[C@H](O)[C@H]3O)[C@@H](O)[C@H](O)[C@H]2O)[C@H]2C[C@H](O)[C@@H](CO)[C@@H]12", "Potency": "inactive"}, {"smiles": "Clc1ccc2ncc(-c3cccc(NC4CCNCC4)n3)n2c1", "Potency": "inactive"}, {"smiles": "CCOC(=O)c1[nH]c2c(c1C)C(=O)CCC2", "Potency": "inactive"}, {"smiles": "COc1cccc(-c2ccc(=O)n(CC(=O)NCCc3ccccc3)n2)c1", "Potency": "inactive"}, {"smiles": "Cc1cnc(-c2ccccc2C(C)C)nc1NCC1CCN(c2cccnc2)C1", "note": "(stereo not given)", "Potency": "inactive"}, {"smiles": "Cc1cc2c(s1)c1cnn(Cc3ccc(Cl)c(Cl)c3)c(=O)c1n2C", "Potency": "inactive"}, {"smiles": "COC(=O)c1cc2c(C(F)(F)F)cc(-c3ccccc3)cc2n1O", "Potency": "inactive"}, {"smiles": "O=S(=O)(NC1CCN(S(=O)(=O)c2c(F)cccc2F)CC1)c1ccc2c(c1)OCCO2", "Potency": "inactive"}, {"smiles": "Cc1cc(C)nc(NC(=S)N2CCN(c3nncs3)CC2)c1", "Potency": "inactive"}, {"smiles": "O=C(NCc1ccccc1)Nc1ncnc2c1C(c1ccccc1)c1c(ccc3ccccc13)O2", "note": "(stereo not given)", "Potency": "inactive"}, {"smiles": "Cc1cc2c(s1)c1c(n2C)C(=O)N(Cc2ccccc2F)C1", "Potency": "inactive"}]}]}
